Measured values reported in PubChem BioAssay (EPA / NIEHS).
Values joined by “and” are separate entries in the source; they are usually repeats but may differ in a detail not shown here. Equal values may be shown once. Inconclusive results are not listed. Where a structure was tested more than once in an assay, its records may differ in their call. Active and inactive are the calls of the source. Rule for the calls, unless noted: active = hit-call score of the fitted dose curve at least 0.9, where 1 is the maximum; inactive = score below 0.9.

Columns and labels:
[1] = biological target: Glucocorticoid receptor (Homo sapiens) (UniProt P04150); assay: ATG_GR_TRANS: Attagene TRANS-FACTORIAL HepG2 Assay for human Glucocorticoid Receptor (GR) (AID 2282978; active = hit-call score of the fitted dose curve at least 0.9, where 1 is the maximum;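 note: activators score as hits since higher reporter transcript over DMSO is fitted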); settings: HepG2 Attagene TRANS GR reporter, mRNA transcription
Glucocorticoid receptor (Homo sapiens), sequence (P04150 whole entry, looked up, the tested form may be a part): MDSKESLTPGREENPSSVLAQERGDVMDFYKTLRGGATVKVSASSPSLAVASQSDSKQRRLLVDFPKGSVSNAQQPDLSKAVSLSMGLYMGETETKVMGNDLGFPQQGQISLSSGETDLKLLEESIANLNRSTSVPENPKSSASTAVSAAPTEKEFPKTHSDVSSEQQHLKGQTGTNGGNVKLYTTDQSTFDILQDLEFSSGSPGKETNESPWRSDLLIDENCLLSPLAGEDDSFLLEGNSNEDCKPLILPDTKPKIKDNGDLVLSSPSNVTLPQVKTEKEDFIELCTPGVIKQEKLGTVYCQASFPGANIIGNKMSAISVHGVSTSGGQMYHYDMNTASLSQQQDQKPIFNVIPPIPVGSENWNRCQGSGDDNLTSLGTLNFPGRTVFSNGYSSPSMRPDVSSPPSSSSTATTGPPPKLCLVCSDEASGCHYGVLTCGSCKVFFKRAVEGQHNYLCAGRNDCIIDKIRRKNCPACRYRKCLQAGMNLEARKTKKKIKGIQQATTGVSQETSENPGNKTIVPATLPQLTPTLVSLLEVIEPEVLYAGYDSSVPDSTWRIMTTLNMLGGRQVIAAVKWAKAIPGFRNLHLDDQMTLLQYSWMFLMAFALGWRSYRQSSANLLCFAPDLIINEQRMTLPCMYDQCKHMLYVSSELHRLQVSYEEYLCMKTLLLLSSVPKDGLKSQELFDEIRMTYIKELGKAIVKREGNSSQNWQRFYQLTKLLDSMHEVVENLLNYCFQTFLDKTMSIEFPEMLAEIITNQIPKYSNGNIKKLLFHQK
How it was run: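 Fluorescent capillary-electrophoresis quantitation of reporter mRNA is the readout, taken 24 h after dosing human HepG2 cells carrying transiently transfected GAL4-UAS reporter units activated by chimeric NR-GAL4 fusions; activity scored as induction over DMSO.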

[2] = biological target: Bile acid receptor (Homo sapiens) (UniProt Q96RI1); assay: ATG_FXR_TRANS: Attagene TRANS-FACTORIAL HepG2 Assay for Farnesoid X Receptor (FXR) (AID 2282979; active = hit-call score of the fitted dose curve at least 0.9, where 1 is the maximum;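 note: hits raise reporter mRNA above DMSO so AC50 marks FXR activation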); settings: HepG2 Attagene TRANS FXR-GAL4 reporter transcription
Bile acid receptor (Homo sapiens), sequence (Q96RI1 whole entry, looked up, the tested form may be a part): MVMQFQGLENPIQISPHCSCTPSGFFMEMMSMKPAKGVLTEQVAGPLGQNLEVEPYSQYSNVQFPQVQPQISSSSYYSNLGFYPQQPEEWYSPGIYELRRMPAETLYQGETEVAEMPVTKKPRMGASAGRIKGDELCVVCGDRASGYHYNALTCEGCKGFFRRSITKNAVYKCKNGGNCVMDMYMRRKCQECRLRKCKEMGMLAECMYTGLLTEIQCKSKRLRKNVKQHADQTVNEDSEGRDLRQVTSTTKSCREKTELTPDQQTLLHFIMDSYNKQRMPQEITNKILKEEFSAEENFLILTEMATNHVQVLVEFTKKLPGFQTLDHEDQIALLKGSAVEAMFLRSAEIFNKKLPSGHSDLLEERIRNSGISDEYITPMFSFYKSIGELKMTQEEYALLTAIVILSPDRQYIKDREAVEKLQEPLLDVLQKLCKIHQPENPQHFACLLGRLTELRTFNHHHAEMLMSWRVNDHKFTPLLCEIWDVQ
How it was run: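 Reporter transcripts from transfected HepG2 cells were measured 24 h after dosing, using RT-PCR with capillary electrophoresis of 6-FAM-labelled fragments. The read-out reflects activity of exogenous FXR-Gal4 chimera on GAL4-UAS units, with induction relative to DMSO.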

[3] = ATG_M_06_TRANS: Attagene TRANS-FACTORIAL HepG2 Assay for M06 Transcription Factor (Internal Marker) (AID 2282983; active = hit-call score of the fitted dose curve at least 0.9, where 1 is the maximum); settings: HepG2 Attagene TRANS M06 internal marker reporter
How it was run: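 Background-control reporter readout: after 24 h chemical exposure of transiently transfected HepG2 (GAL4-UAS reporter units), mRNA quantified by RT-PCR with fluorescent labeling and capillary electrophoresis. Gain-of-signal fitting against DMSO baseline.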

[4] = biological target: Transcriptional activator Myb (Homo sapiens) (UniProt P10242); assay: ATG_Myb_CIS: Attagene CIS-FACTORIAL HepG2 Assay for human Myeloblastosis (Myb) Proto-Oncogene Transcription Factor (AID 2282986); settings: HepG2 Attagene CIS-FACTORIAL Myb reporter transcription; actives raise or lower the signal
Transcriptional activator Myb (Homo sapiens), sequence (P10242 whole entry, looked up): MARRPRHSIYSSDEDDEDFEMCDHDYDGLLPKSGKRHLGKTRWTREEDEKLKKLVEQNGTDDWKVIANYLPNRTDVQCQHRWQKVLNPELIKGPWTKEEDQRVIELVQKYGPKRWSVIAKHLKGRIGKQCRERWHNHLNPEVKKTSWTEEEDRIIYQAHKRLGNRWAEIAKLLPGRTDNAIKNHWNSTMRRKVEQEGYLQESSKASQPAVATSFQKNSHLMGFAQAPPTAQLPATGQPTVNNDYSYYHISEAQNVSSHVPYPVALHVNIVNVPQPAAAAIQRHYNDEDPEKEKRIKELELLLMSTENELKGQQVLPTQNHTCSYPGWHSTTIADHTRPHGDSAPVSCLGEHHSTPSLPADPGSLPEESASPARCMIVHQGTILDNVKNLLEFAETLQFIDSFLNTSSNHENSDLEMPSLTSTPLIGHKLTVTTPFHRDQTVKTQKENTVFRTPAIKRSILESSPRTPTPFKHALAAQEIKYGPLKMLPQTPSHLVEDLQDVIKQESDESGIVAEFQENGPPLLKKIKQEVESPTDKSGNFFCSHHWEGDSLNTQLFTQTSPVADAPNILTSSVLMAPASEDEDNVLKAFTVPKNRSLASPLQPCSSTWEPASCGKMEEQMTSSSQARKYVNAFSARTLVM
How it was run: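 Reporter transcript levels, quantified by fluorescent RT-PCR and capillary electrophoresis, serve as the read-out. Transfected HepG2 cells carrying cis-promoter reporter units are dosed for 24 hours, and curves are fitted bidirectionally against DMSO controls.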

[5] = biological target: Nuclear respiratory factor 1 (Homo sapiens) (UniProt Q16656); assay: ATG_NRF1_CIS: Attagene CIS-FACTORIAL HepG2 Assay for human Nuclear Respiratory Factor 1 (NRF1) Orphan Gene (AID 2282987); settings: HepG2 NRF1 cis-element reporter, Attagene multiplex; actives raise or lower the signal
Nuclear respiratory factor 1 (Homo sapiens), sequence (Q16656 whole entry, looked up): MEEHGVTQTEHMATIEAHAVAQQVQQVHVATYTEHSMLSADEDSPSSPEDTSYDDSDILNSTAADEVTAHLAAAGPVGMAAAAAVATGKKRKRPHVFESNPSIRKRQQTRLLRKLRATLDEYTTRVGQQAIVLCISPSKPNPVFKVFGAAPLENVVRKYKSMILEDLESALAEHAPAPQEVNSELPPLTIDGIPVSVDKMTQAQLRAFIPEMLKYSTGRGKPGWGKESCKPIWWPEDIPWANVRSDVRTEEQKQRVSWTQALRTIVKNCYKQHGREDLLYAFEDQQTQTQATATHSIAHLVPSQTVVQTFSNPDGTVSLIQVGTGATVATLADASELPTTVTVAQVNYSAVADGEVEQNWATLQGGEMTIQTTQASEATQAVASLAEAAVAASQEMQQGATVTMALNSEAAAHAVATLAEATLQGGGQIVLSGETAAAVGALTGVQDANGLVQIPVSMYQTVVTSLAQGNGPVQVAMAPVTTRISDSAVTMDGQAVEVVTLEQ
How it was run: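 Multiplexed cis-reporter assay, HepG2 cells, 24 h treatment. Total RNA → oligo(dT) RT → PCR with reporter-specific primers → 6-FAM primer extension → HpaI cut → CE. Bidirectional fit vs DMSO.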

[6] = ATG_NFI_CIS: Attagene CIS-FACTORIAL HepG2 Assay for human Nuclear Factor I (NFI) (AID 2282989); settings: HepG2 cis-regulatory reporter, NFI response element transcription; actives raise or lower the signal
How it was run: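 Transient MRTU transfection of HepG2 → 24 h chemical dosing → total RNA, oligo(dT) RT → PCR, 6-FAM primer extension, HpaI cut → capillary electrophoresis. Endpoint fitted bidirectionally relative to DMSO.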

[7] = biological target: Myc proto-oncogene protein (Homo sapiens) (UniProt P01106); assay: ATG_Myc_CIS: Attagene CIS-FACTORIAL HepG2 Assay for human Myelocytomatosis (Myc) Proto-Oncogene Transcription Factor (AID 2282990); settings: HepG2, Attagene cis-reporter transcription factor activity; actives raise or lower the signal
Myc proto-oncogene protein (Homo sapiens), sequence (P01106 whole entry, looked up): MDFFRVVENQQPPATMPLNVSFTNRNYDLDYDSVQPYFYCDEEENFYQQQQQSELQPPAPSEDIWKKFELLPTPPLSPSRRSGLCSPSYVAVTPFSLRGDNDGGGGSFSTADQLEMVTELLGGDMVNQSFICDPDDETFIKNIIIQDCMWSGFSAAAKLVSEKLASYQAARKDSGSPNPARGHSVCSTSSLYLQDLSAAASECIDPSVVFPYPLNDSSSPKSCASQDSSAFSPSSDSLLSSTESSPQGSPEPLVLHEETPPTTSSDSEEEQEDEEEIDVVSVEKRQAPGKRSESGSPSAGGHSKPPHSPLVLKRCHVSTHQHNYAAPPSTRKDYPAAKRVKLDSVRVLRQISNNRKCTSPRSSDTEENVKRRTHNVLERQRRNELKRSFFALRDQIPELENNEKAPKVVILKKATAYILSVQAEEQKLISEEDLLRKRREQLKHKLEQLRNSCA
How it was run: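 Cells of the HepG2 human liver line bear multiple cis-driven reporter transcription units. Reporter mRNA after 24 h exposure is reverse-transcribed, amplified, labelled and resolved by capillary electrophoresis, with gain- or loss-of-signal fitting relative to DMSO.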

[8] = ATG_NF_kB_CIS: Attagene CIS-FACTORIAL HepG2 Assay for human Nuclear Factor Kappa B (NF-kB) (AID 2282991); settings: HepG2 Attagene cis-factorial NF-kB reporter mRNA; actives raise or lower the signal
How it was run: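 Transient MRTU transfection of human HepG2 liver cells → 24 h chemical exposure → total RNA, oligo(dT) RT → PCR, 6-FAM primer extension, HpaI digest 2 h 37 C → CE fragment analysis. Bidirectional fitting, DMSO negative control.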

[9] = ATG_NRF2_ARE_CIS: Attagene CIS-FACTORIAL HepG2 Assay for human Nuclear Factor Erythroid 2 Related Factor 2 (NFR2) response to Antioxidant Response Elements (ARE) (AID 2282992); settings: HepG2 Attagene ARE/NRF2 reporter, transcription factor activity; actives raise or lower the signal
How it was run: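 Endogenous transcription factor activity read out as reporter transcript levels (RT-PCR plus capillary electrophoresis, fluorescence) in transiently transfected HepG2 cells. Measured at 24 h after dosing; gain or loss of signal fitted versus DMSO.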

[10] = ATG_Oct_MLP_CIS: Attagene CIS-FACTORIAL HepG2 Assay for human Octamer-Binding Transcription Factor (Oct) (AID 2282993); settings: HepG2 Attagene cis-factorial Oct reporter, mRNA; actives raise or lower the signal
How it was run: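 Transient MRTU transfection of HepG2 → 24 h compound treatment → RNA isolation, reverse transcription, PCR → 6-FAM primer extension, HpaI digest → capillary electrophoresis. Activity fitted both directions against DMSO.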

[11] = biological target: Cellular tumor antigen p53 (Homo sapiens) (UniProt P04637); assay: ATG_p53_CIS: Attagene CIS-FACTORIAL HepG2 Assay for human p53 Transcription Factor (AID 2282994); settings: HepG2 p53 cis-element reporter, Attagene mRNA; actives raise or lower the signal
Cellular tumor antigen p53 (Homo sapiens), sequence (P04637 whole entry, looked up): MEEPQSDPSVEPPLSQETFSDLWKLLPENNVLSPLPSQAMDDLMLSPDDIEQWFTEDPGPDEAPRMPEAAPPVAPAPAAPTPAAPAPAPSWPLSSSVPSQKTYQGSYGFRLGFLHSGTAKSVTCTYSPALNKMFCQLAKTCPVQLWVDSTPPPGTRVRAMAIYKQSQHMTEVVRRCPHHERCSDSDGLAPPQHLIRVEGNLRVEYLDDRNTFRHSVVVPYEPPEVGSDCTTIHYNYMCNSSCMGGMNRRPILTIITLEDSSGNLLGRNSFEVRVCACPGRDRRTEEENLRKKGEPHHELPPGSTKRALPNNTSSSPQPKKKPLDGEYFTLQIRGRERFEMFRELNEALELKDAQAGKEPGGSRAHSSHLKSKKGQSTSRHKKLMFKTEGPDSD
How it was run: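 Endogenous p53 activity read in transiently transfected HepG2 from a cis-element-driven reporter transcript after 24 h exposure. RNA reverse-transcribed, PCR-amplified, fluorescently labelled and sized by capillary electrophoresis; gain or loss fitted against DMSO baseline.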

[12] = BSK_3C_TissueFactor: BioMAP Diversity Plus: 3C Assay for Tissue Factor Biomarker Activity (AID 2282997); settings: BioMAP 3C HUVEC, tissue factor biomarker readout; actives raise or lower the signal
How it was run: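 Tissue factor on primary human umbilical vein endothelium was read by ELISA 24 h after dosing, gain or loss relative to DMSO. Cytotoxicity ran alongside via SRB (0.1%, TCA-fixed, 560 nm).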

[13] = BSK_3C_uPAR: BioMAP Diversity Plus: 3C Assay for Urokinase-type plasminogen activator receptor (uPAR) Biomarker Activity (AID 2282998); settings: BioMAP 3C HUVEC, uPAR biomarker ELISA; actives raise or lower the signal
How it was run: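 ELISA readout of uPAR on human vascular endothelium (umbilical vein primary cells), taken 24 h after chemical dosing. Increases and decreases are both fitted relative to DMSO vehicle.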

[14] = BSK_3C_VCAM1: BioMAP Diversity Plus: 3C Assay for Vascular cell adhesion molecule 1 (VCAM1) Biomarker Activity (AID 2282999); settings: BioMAP 3C HUVEC, VCAM1 ELISA, cytokine-stimulated; actives raise or lower the signal
How it was run: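 Activity fitted in both directions relative to DMSO, with ELISA measurement of the surface marker on primary HUVEC (3C) at 24 h post-treatment; parallel SRB staining (0.1% SRB, TCA-fixed, 560 nm) flagged overt cytotoxicity.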

[15] = BSK_4H_Eotaxin3: BioMAP Diversity Plus: 4H Assay for Eotaxin 3 Biomarker Activity (AID 2283000); settings: primary human endothelial cells (HUVEC); actives raise or lower the signal
How it was run: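 Human umbilical vein endothelial cells (BSK_4H system) dosed with test chemical; Eotaxin-3 (CCL26) measured by ELISA 24 h after dosing. Bidirectional curve fitting relative to DMSO negative control as baseline.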

[16] = ATG_M_32_TRANS: Attagene TRANS-FACTORIAL HepG2 Assay for M32 Transcription Factor (Internal Marker) (AID 2282984; active = hit-call score of the fitted dose curve at least 0.9, where 1 is the maximum); settings: HepG2 Attagene TRANS M32 internal marker reporter
How it was run: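 Internal background reporter in transfected HepG2: after 24 h chemical exposure, RNA reverse-transcribed, reporter cDNA amplified, fluorescently labelled and HpaI-cut, then sized by capillary electrophoresis. Gain of signal fitted against DMSO control.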

[17] = biological target: Oxysterols receptor LXR-alpha (Homo sapiens) (UniProt Q13133); assay: ATG_LXRa_TRANS: Attagene TRANS-FACTORIAL HepG2 Assay for human Liver X Receptor alpha (LXRa) (AID 2282980; active = hit-call score of the fitted dose curve at least 0.9, where 1 is the maximum); settings: HepG2 Attagene TRANS reporter, LXRa transactivation
Oxysterols receptor LXR-alpha (Homo sapiens), sequence (Q13133 whole entry, looked up, the tested form may be a part): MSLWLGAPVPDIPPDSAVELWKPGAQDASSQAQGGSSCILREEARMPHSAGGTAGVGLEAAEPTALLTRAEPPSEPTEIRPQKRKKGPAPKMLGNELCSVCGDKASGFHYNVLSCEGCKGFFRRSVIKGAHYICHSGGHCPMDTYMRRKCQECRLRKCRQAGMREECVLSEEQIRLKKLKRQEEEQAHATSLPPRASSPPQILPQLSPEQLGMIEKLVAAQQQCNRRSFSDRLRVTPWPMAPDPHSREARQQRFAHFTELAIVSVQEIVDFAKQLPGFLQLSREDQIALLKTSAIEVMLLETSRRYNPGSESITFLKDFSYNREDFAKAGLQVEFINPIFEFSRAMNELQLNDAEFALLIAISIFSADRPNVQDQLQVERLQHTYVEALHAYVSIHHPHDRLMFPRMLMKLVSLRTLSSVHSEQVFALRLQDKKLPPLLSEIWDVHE
How it was run: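 Chemical-induced reporter mRNA measured by RT-PCR with fluorescent labelling and capillary electrophoresis after 24 h dosing of transiently transfected HepG2 cells expressing exogenous NR-Gal4 chimeras; increases scored against DMSO baseline.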

[18] = biological target: Nuclear receptor subfamily 4 group A member 2 (Homo sapiens) (UniProt P43354); assay: ATG_NURR1_TRANS: Attagene TRANS-FACTORIAL HepG2 Assay for human Nuclear Receptor Related Protein 1 (NURR1) (AID 2282985; active = hit-call score of the fitted dose curve at least 0.9, where 1 is the maximum); settings: HepG2 Attagene TRANS reporter, mRNA readout
How it was run: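 Reporter transcript induction, measured by RT-PCR with fluorescent labelling, HpaI digestion and capillary electrophoresis, after 24 hr dosing of human HepG2 cells transiently expressing an exogenous NR-Gal4 fusion with GAL4-UAS-driven reporters; DMSO as baseline.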

[19] = biological target: Oxysterols receptor LXR-beta (Homo sapiens) (UniProt P55055); assay: ATG_LXRb_TRANS: Attagene TRANS-FACTORIAL HepG2 Assay for human Liver X Receptor beta (LXRb) (AID 2282981; active = hit-call score of the fitted dose curve at least 0.9, where 1 is the maximum); settings: HepG2 Attagene TRANS GAL4-LXRb reporter, mRNA
Oxysterols receptor LXR-beta (Homo sapiens), sequence (P55055 whole entry, looked up, the tested form may be a part): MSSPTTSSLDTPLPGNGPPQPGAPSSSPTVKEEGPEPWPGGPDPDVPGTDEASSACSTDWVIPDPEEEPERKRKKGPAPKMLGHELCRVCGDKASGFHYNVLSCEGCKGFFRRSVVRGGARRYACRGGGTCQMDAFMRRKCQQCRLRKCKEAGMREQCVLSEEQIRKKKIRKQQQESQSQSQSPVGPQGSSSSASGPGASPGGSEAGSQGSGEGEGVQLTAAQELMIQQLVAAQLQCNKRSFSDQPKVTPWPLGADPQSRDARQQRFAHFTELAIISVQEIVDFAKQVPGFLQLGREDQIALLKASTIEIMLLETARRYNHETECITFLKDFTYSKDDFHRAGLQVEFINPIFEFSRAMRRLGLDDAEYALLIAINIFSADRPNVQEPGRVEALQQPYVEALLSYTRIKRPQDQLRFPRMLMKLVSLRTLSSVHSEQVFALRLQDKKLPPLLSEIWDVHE
How it was run: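 After 24 h chemical treatment of transfected HepG2 cells carrying exogenous NR-Gal4 chimeras, reporter mRNA was quantified by fluorescent RT-PCR and capillary electrophoresis; activity taken as increase over DMSO controls.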

[20] = biological target: Hepatocyte nuclear factor 4-alpha (Homo sapiens) (UniProt P41235); assay: ATG_HNF4a_TRANS: Attagene TRANS-FACTORIAL HepG2 Assay for human Hepatocyte Nuclear Factor 4 alpha (HNF4a) (AID 2282982; active = hit-call score of the fitted dose curve at least 0.9, where 1 is the maximum); settings: HepG2 HNF4a transactivation reporter, mRNA readout
Hepatocyte nuclear factor 4-alpha (Homo sapiens), sequence (P41235 whole entry, looked up, the tested form may be a part): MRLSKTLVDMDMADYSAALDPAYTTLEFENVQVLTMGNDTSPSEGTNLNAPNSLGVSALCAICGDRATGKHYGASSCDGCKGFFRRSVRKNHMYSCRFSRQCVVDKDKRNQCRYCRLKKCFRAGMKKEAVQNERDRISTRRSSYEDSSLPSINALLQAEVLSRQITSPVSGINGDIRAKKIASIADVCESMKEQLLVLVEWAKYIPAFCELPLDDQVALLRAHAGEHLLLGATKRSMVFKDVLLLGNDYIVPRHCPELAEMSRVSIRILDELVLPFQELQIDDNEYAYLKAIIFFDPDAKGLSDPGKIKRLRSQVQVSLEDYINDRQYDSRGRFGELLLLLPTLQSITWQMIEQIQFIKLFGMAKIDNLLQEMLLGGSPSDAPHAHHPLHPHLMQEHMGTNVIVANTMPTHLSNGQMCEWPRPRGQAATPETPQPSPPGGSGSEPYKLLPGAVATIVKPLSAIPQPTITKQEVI
How it was run: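 Activity of an exogenous HNF4a–Gal4 fusion scored as induced GAL4-UAS reporter transcripts after 24 h chemical exposure of transfected human HepG2 cells. Read-out via RT-PCR with 6-FAM labelling and capillary electrophoresis; rise over DMSO baseline.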

Measured: AC50

Clc1ccccc1C(c1ccccc1)(c1ccccc1)n1ccnc1
inactive: [1] | [2] | [3] | [4] | [5] | [6] | [7] | [8] | [11]
active: [9] 5.21 µM | [10] 11.1 µM | [12] 31 µM | [13] 14.8 µM | [14] 33.1 µM | [15] 31.3 µM

COCC(C)OCC(C)OCC(C)O (stereo unspecified)
inactive: [1] | [2] | [3] | [16] | [4] | [5] | [6] | [7] | [8] | [9] | [10] | [11] | [13] | [14] | [15]

CN(C)C(=O)C1(N2CCCCC2)CCN(CC[C@@]2(c3ccc(Cl)c(Cl)c3)CN(C(=O)c3ccccc3)CCO2)CC1
active: [8] 620 nM | [9] 0.458 µM | [12] 33.1 µM | [13] 7.23 µM | [14] 29.5 µM | [15] 27.9 µM
inactive: [1] | [2] | [17] | [3] | [18] | [4] | [5] | [6] | [7] | [10] | [11]

O=c1c(-c2ccc(O)cc2)coc2cc(O)cc(O)c12
inactive: [1] | [2] | [17] | [19] | [20] | [3] | [4] | [5] | [6] | [7] | [8] | [9] | [10] | [11] | [14]
active: [6] 27.1 µM | [8] 73.5 µM and 168 µM | [10] 49.4 µM | [13] 29.2 µM | [15] 29.1 µM

O=CCCCC=O
inactive: [1] | [2] | [17] | [19] | [20] | [3] | [16] | [4] | [5] | [6] | [7] | [8] | [9] | [10] | [11]
active: [8] 73100 nM | [9] 169 µM | [13] 33.3 µM | [14] 31.6 µM | [15] 31.4 µM

CC(=O)N1CCN(c2ccc(OC[C@H]3CO[C@](Cn4ccnc4)(c4ccc(Cl)cc4Cl)O3)cc2)CC1
active: [9] 24 µM | [10] 9.69 µM | [13] 29.8 µM | [15] 33.7 µM
inactive: [1] | [2] | [16] | [4] | [5] | [6] | [7] | [8] | [11] | [14]
